Results on 40 molecules are retold here after PubChem BioAssay (NCATS).

Where “and” joins values, the source holds several entries; their conditions need not be identical. Identical values can stand only once. Records with an inconclusive call do not appear. Calls of active or inactive are those of the source. Calls follow the shape of the dose curve; as a rule, active = well fitted curve in the direction sought with a large enough effect; inconclusive = small, poorly fitted or top-dose-only effect, or another doubt; inactive = no such curve, though single readings can be large or run the other way.
% is scaled to controls: 0 for no effect and ±100 for the full control effect; potency is read from the fitted curve at half-maximal effect.

This assay in a line: qHTS Assay for Identifying Gametocytocidal Compounds (AID 743244).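 As to max response: actives lower the fluorescent signal which means gametocytes are killed.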 Particulars: P. falciparum 3D7 stage III-V gametocytes, alamarBlue, 72 h; max response: stronger effect = lower value. The source says: Malaria cases and deaths have dropped 50% in 29 countries since 2000 due to the combined effects of long-lasting insecticidal bednets, indoor residual spraying, and artemisinin-based combination therapies (ACTs). This success has raised hopes for malaria eradication and consequently stimulated interest in developing new reagents that block gametocyte transmission such as novel and safe gametocytocidal drugs. However, previous drug development efforts have focused primarily on the asexual parasites that cause symptoms, but not malaria transmission. Consequently, patients can remain infectious for weeks after the clearance of asexual parasites and clinical symptoms. To be transmitted from person to person via a mosquito, the parasites must switch from asexual to sexual development and produce male and female gametocytes. Malaria gametocytes consist of five stages (I, II, III, IV and V). The late stage gametocytes (III, IV and V) are difficult to be cultured in vitro and the long lifespan of mature gametocytes allows them being transmitted from host to mosquitoes unless they are completely eliminated by gametocytocidal agents. To identify gametocytocidal compounds which are capable of killing late stage P. falciparum gametocytes, a high throughput gametocyte viability assay was employed. This assay uses oxidoreduction indicator, alamarBlue, as a general measure of metabolic activity of gametocytes. Within live cells, the nonfluorescent resazurin is reduced to resorufin, a bright red fluorescence dye. Fluorescence decreases upon treatment of gametocytocidal compounds. P. falciparum gametocyte (3D7 strain) was used in this study.
The 1536-well gametocycidal viability assay was based on the previous method of Tanaka et al. Stage III-V gametocytes were tested against three compound libraries, including 4265 compounds from NCGC pharmaceutical collection, 400 from Malaria Box library, and 550 from an internal collection of kinase inhibitors. Briefly, 2.5 ul/well incomplete medium was dispensed into each well of 1,536-well plates using the Multidrop Combi followed by 23 nl compound transferring using the NX-TR Pintool (WAKO Scientific Solutions, San Diego, CA). Then, 2.5 ul/well of gametocytes was dispensed with a seeding density of 20,000 cells/well using the Multidrop Combi. The assay plates were incubated for 72 h at 37C with 5% CO2. After addition of 5 ul/well of 2X AlamarBlue dye (Life Technologies, cat. no. DAL1100), the plates were incubated for 24 h at 37C with 5% CO2 and then were read in a fluorescence detection mode (Ex = 525 nm, Em = 598 nm) on a ViewLux plate reader (PerkinElmer).
Take `Nc1nc(N)c(-c2ccccc2)s1`: the max response was -3.45% (inactive).

Turning to `COc1ccc(CN(CCN(C)C)c2ncccn2)cc1`, the max response was -8.37% (inactive).

In the case of `CC(O)Cn1cnc2c1c(=O)n(C)c(=O)n2C` (stereo not given), the max response is 5.34% (inactive).

Regarding `O=C(NCCc1c[nH]c2ccccc12)c1cccnc1`, the max response was -3.02% (inactive).

For `OCCOCCN1CCN(C2=Nc3ccccc3Sc3ccccc32)CC1`, the max response is -0.0618% (inactive).

`NC(=O)C1(N2CCCCC2)CCN(CCCC(=O)c2ccc(F)cc2)CC1`: the max response was 6.95% (inactive).

On to `CCCCCCCC/C=C\CCCCCCCCN`, for which the max response is -6.53% (inactive).

Turning to `O=C1c2cccc3c2[C@H](CCC3)CN1[C@@H]1CN2CCC1CC2`, the max response is -7.45% (inactive).

As to `Cc1cc(CC(=O)O)c(C)n1-c1ccc(Cl)cc1`, the max response is -9.92% (inactive).

Turning to `COc1cc(O)c(C(=O)c2ccccc2)cc1S(=O)(=O)O`, the max response was -9.98% (inactive).

Consider `CCc1nn(CCCN2CCN(c3cccc(Cl)c3)CC2)c(=O)n1CCOc1ccccc1`, for which the max response was -8.53% (inactive) and -14% (inactive).

With `CO[C@]12C[C@@H](COC(=O)c3cncc(Br)c3)CN(C)[C@@H]1Cc1cn(C)c3cccc2c13`, the max response is 10.7% (inactive).

For `COc1ccccc1N1CCN(CCCCNC(=O)c2ccc(-c3ccc(C(C)=O)cc3)cc2)CC1`, the max response was 3.48% (inactive).

`CN1CCC[C@@H]1CCO[C@](C)(c1ccccc1)c1ccc(Cl)cc1`: the max response was -0.809% (inactive).

With `COc1ccc(C(=O)c2ccccc2O)c(O)c1`, the max response was 14.9% (inactive).

`CC(=O)N[C@@H](CCC(=O)O)C(=O)O`: the max response is -0.648% (inactive).

On to `CC(C)(C)NCC(O)COc1cccc2c1C[C@H](O)[C@H](O)C2` (stereo not given in full), for which the max response is -0.0039% (inactive).

`CCOc1ccccc1OCCN[C@H](C)Cc1ccc(OC)c(S(N)(=O)=O)c1`: the max response was 5.89% (inactive).

As for `CCCCCCCCCCCCCCCCO`, the max response is 19.3% (inactive).

`Nc1nc(-c2ccccc2)c(Br)c(=O)[nH]1`: the max response is -0.157% (inactive).

For the molecule `O=C(O)c1ccc(S(=O)(=O)N(Cl)Cl)cc1`, the max response is -8.91% (inactive).

`OCc1ccccn1`: the max response is -7.21% (inactive).

For `CCNC(=O)NCc1cccc(Cl)c1`, the max response is 8.55% (inactive).

Turning to `CO[C@H]1C=CO[C@@]2(C)Oc3c(C)c(O)c4c(O)c(c(/C=N/N5CCN(C)CC5)c(O)c4c3C2=O)NC(=O)/C(C)=C\C=C[C@H](C)[C@H](O)[C@@H](C)[C@@H](O)[C@@H](C)[C@H](OC(C)=O)[C@@H]1C`, the Potency was 15800 nM (active).

On to `O=C(O)Cc1csc(-c2ccc(Cl)cc2)n1`, for which the max response is -4.61% (inactive).

Consider `CCCCCCCCNC(C)C(O)c1ccc(SC(C)C)cc1` (stereo not given), for which the Potency is 2510 nM (active).

In the case of `Cc1ncc(CO)c(C=O)c1O`, the max response was -3.85% (inactive).

On to `CN1CCN(CCC(=O)N2c3ccccc3Sc3ccc(C(F)(F)F)cc32)CC1`, for which the max response was 2.75% (inactive).

With `CCC1NC(=O)c2cc(S(N)(=O)=O)c(Cl)cc2N1` (stereo not given), the max response was 5.58% (inactive).

`NS(=O)(=O)c1cc2c(cc1Cl)NC(CC1CCCC1)NS2(=O)=O` (stereo not given): the max response was 17.3% (inactive).

On to `CCOc1ccccc1C(N)=O`, for which the max response is 14% (inactive).

For the molecule `N#CCC(=O)NN`, the max response is -7.78% (inactive).

Consider `CCN1/C(=C/C=C/c2sc3ccccc3[n+]2CC)Sc2ccccc21`, for which the Potency is 1580 nM (active).

As for `CC(=O)O[C@]1(C(C)=O)CC[C@H]2[C@@H]3C=C(Cl)C4=CC(=O)CC[C@]4(C)[C@H]3CC[C@@]21C`, the max response is -7.79% (inactive).

Take `Oc1ccccc1C=NCc1ccccc1`: the max response is 0.984% (inactive).

For `COc1cc(C(=O)NCc2ccc(OCCN(C)C)cc2)cc(OC)c1OC`, the max response was 1.8% (inactive).

With `CCN(CC)CCNC(=O)c1cc(Br)c(N)cc1OC`, the max response was -8.23% (inactive).

As to `O=C(Nc1ncc([N+](=O)[O-])s1)c1cccs1`, the max response was 35.1% (inactive).

In the case of `COc1ccc(S(=O)(=O)N2c3ccc(Cl)cc3[C@@](O)(c3ccccc3Cl)[C@H]2C(=O)N2CCC[C@@H]2C(N)=O)cc1OC`, the max response is 20.2% (inactive).

Consider `CCOC(=O)Nc1ccc2c(c1)N(C(=O)CCN1CCOCC1)c1ccccc1S2`, for which the max response was 12.1% (inactive).
